Laboratory results from paper PMC4336329 (PLoS ONE, 2015).
In all, about 310,000 compounds went through this assay and about 14,000 (4.5%) showed an effect of 50% or more. Effects have a minus sign here. The sample as a whole holds a higher share of strong results than the screen did.

These compounds were tested against human ether-à-go-go-related gene (hERG) potassium channel (human, UniProt Q12809) (assay: primary screen, population patch clamp on CHO cells stably expressing hERG; higher = less effect of the substance).
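Also: peak tail current of the secondary pulse compared with the same well before compound.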

Sequence of human ether-à-go-go-related gene (hERG) potassium channel (Q12809 whole entry, looked up): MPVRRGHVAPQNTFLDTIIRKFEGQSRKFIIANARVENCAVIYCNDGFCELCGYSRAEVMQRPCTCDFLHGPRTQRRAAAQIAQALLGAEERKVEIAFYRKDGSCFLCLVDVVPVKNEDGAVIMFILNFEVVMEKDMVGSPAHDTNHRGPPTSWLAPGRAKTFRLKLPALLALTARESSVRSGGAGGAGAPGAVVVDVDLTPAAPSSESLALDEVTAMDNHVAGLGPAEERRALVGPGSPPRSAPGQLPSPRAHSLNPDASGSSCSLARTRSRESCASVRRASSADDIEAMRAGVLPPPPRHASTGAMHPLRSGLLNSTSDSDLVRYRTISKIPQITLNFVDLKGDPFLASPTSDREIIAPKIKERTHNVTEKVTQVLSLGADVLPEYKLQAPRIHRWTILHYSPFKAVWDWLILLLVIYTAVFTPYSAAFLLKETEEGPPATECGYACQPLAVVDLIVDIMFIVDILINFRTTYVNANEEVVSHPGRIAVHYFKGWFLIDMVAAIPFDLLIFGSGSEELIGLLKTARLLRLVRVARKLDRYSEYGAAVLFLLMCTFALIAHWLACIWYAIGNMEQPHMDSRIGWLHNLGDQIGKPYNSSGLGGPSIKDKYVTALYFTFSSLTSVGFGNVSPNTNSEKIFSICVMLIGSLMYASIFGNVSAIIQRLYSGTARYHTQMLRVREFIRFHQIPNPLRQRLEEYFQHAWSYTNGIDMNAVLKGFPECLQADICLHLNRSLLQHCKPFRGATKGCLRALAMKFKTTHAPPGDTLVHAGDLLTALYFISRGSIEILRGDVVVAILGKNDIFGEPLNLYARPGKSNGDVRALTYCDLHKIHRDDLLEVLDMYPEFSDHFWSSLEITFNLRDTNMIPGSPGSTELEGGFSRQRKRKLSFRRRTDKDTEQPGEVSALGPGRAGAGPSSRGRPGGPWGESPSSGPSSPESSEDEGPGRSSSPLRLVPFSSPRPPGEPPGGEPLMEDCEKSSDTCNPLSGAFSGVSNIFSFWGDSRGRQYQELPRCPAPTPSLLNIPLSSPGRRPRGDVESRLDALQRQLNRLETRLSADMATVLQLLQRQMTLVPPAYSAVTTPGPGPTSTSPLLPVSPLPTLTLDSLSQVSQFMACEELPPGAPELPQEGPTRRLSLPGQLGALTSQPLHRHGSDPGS

Row | Structure (SMILES) | hERG current change (%, negative = inhibition) at 10uM [%]
1 | O=C(COC(=O)c1cc([N+](=O)[O-])ccc1N1CCOCC1)c1ccc(Br)cc1 | -44.6
2 | CC(C)N(Cc1nc(-c2ccc(Cl)cc2)no1)C(=O)CCC1CCCC1 | -7.81
3 | COc1ccc(NC(=O)CN2CCN(CC(=O)Nc3ccc4c(c3)OCO4)CC2)cc1 | -78.1
4 | Cc1sc2nc(CN3CCOCC3)nc(NCCc3ccccc3)c2c1C | -30
5 | Cc1ccc(NC2CCCN(C(=O)c3ccc(F)cc3)C2)cc1C (centres unmarked) | -9.71
6 | CN1CCN(C(=O)C2CCN(c3ncnc4c3nc3n4CCCCC3)CC2)CC1 | 17.7
7 | COC(=O)c1c(C)oc2c1cc(NS(=O)(=O)c1ccc(C(=O)O)cc1)c1ccccc12 | 7.86
8 | N#Cc1ncc(-c2ccc3c(c2)OCCOCCOCCOCCO3)nc1C#N | -69
9 | Cn1c(NCc2cccc(Br)c2)nc2ccccc21 | -22.2
10 | CCOC(=O)c1sc(=S)n(C)c1C | 12
11 | NC(=O)N/N=C/C=C/c1ccc(F)cc1 | 8.5
12 | COc1ccc(OC)c(/C=C/C(=O)N(C)CC(=O)Nc2cc(C)ccc2C)c1 | -15.1
13 | O=C(NC1=NCCS1)c1cc(Cl)ccc1Cl | -24
14 | CCCN1C(=O)c2ccccc2NC1c1ccc(Cl)cc1 (centres unmarked) | -7.23
15 | Cc1ccccc1C(=O)NC(=S)Nc1ccc2[nH]c(=O)[nH]c2c1 | 23.1
16 | CCOC(=O)N1CCN(S(=O)(=O)c2cc(Cl)c(OC)cc2Cl)CC1 | 4.96
17 | CCC(C)(C)NC(=O)C(c1cccnc1)N(C(=O)c1csnn1)c1ccccc1 (centres unmarked) | -22.7
18 | Cl.c1ccc2c(c1)oc1c(N3CCOCC3)ncnc12 | 9.53
19 | Oc1ccc(-c2cccc(-c3ccc(O)cc3)c2)cc1 | 3.27
20 | CC(C)CCNC(=O)c1ccc2c(c1)ncn2C1CCCC1 | -54.8
21 | O=C(NCCC1=CCCCC1)c1cc(-c2ccncc2)nc2ccccc12 | 6.78
22 | Cc1ccccc1-n1cnnc1SCC(=O)N1CCN(c2ccccc2)CC1 | -57.7
23 | COc1ccc(/C=C/C(=O)Nc2ccc(NC(C)=O)cc2)cc1S(=O)(=O)N1CCOCC1 | 1.65

Row | Structure (SMILES) | hERG current change (%, negative = inhibition) at 10uM [%]
24 | COc1ccc(-c2[nH]n(-c3ccc([N+](=O)[O-])cc3)c(=O)c2C=NCCN2CCNCC2)cc1 | -4.9
25 | O=C(NCc1ccccc1)C1C(=O)N(Cc2ccccc2)C(=O)C1C1(O)CCCC1 (centres unmarked) | 2.87
26 | CCN1/C(=C/C=C/c2sc3ccccc3[n+]2CC)Sc2ccccc21.[I-] | -73.8
27 | CN(CC(=O)N1CCc2ccccc21)S(=O)(=O)c1cccs1 | -22
28 | CCOC(=O)C1CCN(c2cc(C)nc3cc(-c4cccc(F)c4)nn23)CC1 | -5.74
29 | Cc1cc(N2CCCN(C)CC2)nc2cc(Cl)ccc12 | -61.7
30 | CCOP(=O)(OCC)/C(C#N)=C/c1ccc(Br)cc1 | -13.5
31 | Cc1cc(NCC2CCCCC2)nc2ccccc12 | -42.7
32 | CC(=O)OC(C(=O)NCc1ccc(F)cc1)c1ccccn1 (centres unmarked) | 4.52
33 | CC(=O)N=c1c(C#N)cc2c(=O)n3cccc(C)c3nc2n1CCCOC(C)C | -50.4
34 | Cn1c(=O)n(C)c2cc([N+](=O)[O-])c(N3CCN(C(=O)c4ccc(F)cc4)CC3)cc21 | -44
35 | Cc1ccc(S(=O)(=O)N(C)/N=C/C=C/c2ccccc2)cc1 | 0.391
36 | CC(C)S(=O)(=O)C1=NSC2=NC(=O)/C(=C\c3ccc(OC(=O)c4ccco4)cc3)C(=N)N21 | 12.8
37 | COc1ccc(C2=NN(C(=O)COC(=O)c3ccc(NC(=O)CC#N)cc3)C(c3ccco3)C2)cc1 (centres unmarked) | 5.24
38 | CCOc1ccc(Nc2nc(N)nc(CCl)n2)cc1 | -8.2
39 | Cc1cc(=O)n(C)c(=O)n1CCCCOc1ccc([N+](=O)[O-])cc1 | -68.9
40 | Cc1cnc(C(=O)OCC(=O)NCCc2ccccc2)cn1 | -3.4
41 | CCOCCCNC(=S)Nc1ccc2nc(N3CCCC3)cc(C)c2c1 | -73.3
42 | OC(COc1cccc2ccccc12)CN1CCN(c2ccc(Cl)cc2)CC1 (centres unmarked) | -3.42
43 | Cn1c(N)c(C(=O)COC(=O)COc2ccc(Br)cc2)c(=O)n(C)c1=O | -72.6
44 | CCOC(=O)c1c(NC(=O)CSc2cccc[n+]2[O-])sc(C(=O)Nc2ccccc2)c1C | -30.1
45 | CCCCNc1nc(Nc2ccc(C)c(Cl)c2)c2cnn(C)c2n1 | 15.3
46 | O=Cc1cn(-c2ccccc2)nc1-c1ccc2c(c1)OCCO2 | -0.855

Row | Structure (SMILES) | hERG current change (%, negative = inhibition) at 10uM [%]
47 | CCOC(=O)C1CCN(Cc2cn(C)nc2-c2ccc(Oc3ccccc3)cc2)CC1 | -44.9
48 | CC1CCCN(CCC(=O)Nc2ccc(F)c(F)c2)C1 (centres unmarked) | -30.1
49 | O=C1NC(=S)S/C1=C/c1ccc(Oc2cnccn2)cc1 | 20
50 | CC1(C)CC(=O)C(C=NCCN2CCN(C3CC(=O)N(c4ccc(Cl)c(Cl)c4)C3=O)CC2)=C(O)C1 (centres unmarked) | -50.2
51 | CNc1c([N+](=O)[O-])cnn1-c1ccc(C)cc1 | -2.24
52 | O=C1NC(=S)N/C1=C/c1cccn1-c1ccc([N+](=O)[O-])cc1 | 12.8
53 | CN(C)C(CNS(=O)(=O)c1ccc(Cl)cc1)c1cccnc1 (centres unmarked) | 18.2
54 | O=C1/C(=C\c2ccc(Br)o2)Cc2ccccc21 | 2.56
55 | O=C(NCCc1c[nH]c2ccccc12)/C(=C\c1cccnc1)NC(=O)c1ccco1 | -65.1
56 | O=C(NCc1ccccc1)N1CCC(CO)(CCc2ccccc2)CC1 | -38
57 | CCOC(=O)C1(Cc2cccc(F)c2)CCN(Cc2cn(CC)nc2C)CC1 | -38
58 | CC(C)(C)n1cnc2cc(NC(=O)c3ccccc3)ccc21 | -9.28
59 | COC(=O)C1CC(=O)N(Cc2ccccc2)C1 (centres unmarked) | 23.4
60 | O=[N+]([O-])c1ncn(C23CC4CC(CC(C4)C2)C3)n1 | -8.76
61 | CCOC(=O)c1oc2ccccc2c1CN1CCN(c2ccccc2)CC1.Cl | -26.6
62 | CCOC(=O)C1(CCc2ccccc2)CCN(C(=O)C2=C(C)OCCO2)CC1 | -15.2
63 | CC(=O)Nc1c(O)n(C)c2ccccc12 | 13.6
64 | O=C(CSc1nnc(-c2cccnc2)n1CCc1ccccc1)NCc1ccccc1 | -10.9
65 | COc1ccccc1NC(=O)CC(c1ccc(OC(C)C)cc1)c1ccccc1OC (centres unmarked) | -1.62
66 | O=C(c1cccnc1)c1ncc(C(F)(F)F)cc1Cl | -3.33
67 | COc1ccc(-c2cc(C(F)(F)F)nc(SCC(=O)N(C)Cc3cnn(C)c3C)n2)cc1OC | -42.4
68 | Br.CCOC(=O)c1c(CSC(=N)N)n(-c2ccc(C)cc2)c2cc(Br)c(OC(C)=O)cc12 | -65.4
69 | O=C(CCNC(=O)c1ccco1)Nc1ccc(OC(F)F)cc1 | -23.8

Row | Structure (SMILES) | hERG current change (%, negative = inhibition) at 10uM [%]
70 | CCOC(=O)CNC(=S)N(CCCN1CCCCC1)Cc1cccs1 | -62.6
71 | CCN1CCC2(CC1)N=C(c1ccc(F)cc1)C(=S)N2C(=O)c1ccc(C(C)(C)C)cc1 | -10.8
72 | COc1ccccc1NC(=O)COC(=O)c1cc([N+](=O)[O-])ccc1N1CCCC1 | -0.76
73 | CCc1nnc(NC(=O)CCN2C(=O)CCC2=O)s1 | -8.3
74 | CCN1CCN(Cc2nc3cc(NC(=O)COc4ccc([N+](=O)[O-])cc4)ccc3n2C)CC1 | -18.7
75 | CCOC(=O)c1cc2c(=O)n3ccccc3nc2n(CCOC)c1=NC(=O)c1c(-c2c(F)cccc2Cl)noc1C | 2
76 | Cc1ccc(C)c(-n2nnnc2SCC(=O)NCC2CCCO2)c1 (centres unmarked) | -4.18
77 | COc1ccc(S(=O)(=O)N2CCCCC2)cc1NC(=O)CN(Cc1ccco1)Cc1ccco1 | -23.7
78 | CC(=O)N1CCN(Cc2nc3cc(Cl)ccc3c(=O)[nH]2)CC1 | -31.7
79 | COc1cc(CN2CCN(c3cccc(C)c3C)CC2)cc(OC)c1O | -45.4
80 | CCCC(=O)Nc1ccc2c(c1)nc(CN1CCCCC1)n2C | 2.55
81 | C=CCSc1nnc2nc3c(nn12)c1cc(C)ccc1n3CC=C | -55.1
82 | C/C(=N\Nc1ccccc1Cl)c1ccc(-n2ccnc2)cc1 | -7.1
83 | COC(=O)/C=c1\sc2ncnn2c1=O | 3.63
84 | Cc1noc(C)c1COC(=O)c1cccnc1Cl | 3.21
85 | COc1cc(C(C)=O)ccc1OCC(O)CNCC1(N2CCCCC2)CCCCC1.O=C(O)C(=O)O (centres unmarked) | -42.1
86 | CCCN(CC(=O)Nc1ccc(F)c(F)c1F)C(=O)c1ccc(N2CCCC2=O)cc1 | -4.37
87 | CCOc1ccc(N2C(=O)CC(NCCc3c[nH]c4ccccc34)C2=O)cc1 (centres unmarked) | 1.45
88 | CCOC(=O)C1=C(CN2CCN(C(=O)c3ccco3)CC2)NC(=O)NC1c1ccc(OC(C)C)cc1 (centres unmarked) | -69.3
89 | Cc1cc(N2CCN(C)CC2)n2nc(-c3ccc(Cl)cc3)nc2n1 | -77.3
